Assay results as given in PubChem BioAssay.
Values without a mark were called inactive. How the calls were made is not given here.

Target: Pantothenate synthetase (Mycobacterium tuberculosis (strain ATCC 25618 / H37Rv)) (UniProt P9WIL5)
Experiment: Coupled enzyme confirmation of inhibitors against recombinant Mtb PanC (AID 375);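 further: 0% = full reaction with vehicle and 100% = no enzyme background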
Conditions: coupled enzyme assay; at 10 µM, stronger effect = higher value

Chain of Pantothenate synthetase (Mycobacterium tuberculosis (strain ATCC 25618 / H37Rv)) (P9WIL5 whole entry, looked up): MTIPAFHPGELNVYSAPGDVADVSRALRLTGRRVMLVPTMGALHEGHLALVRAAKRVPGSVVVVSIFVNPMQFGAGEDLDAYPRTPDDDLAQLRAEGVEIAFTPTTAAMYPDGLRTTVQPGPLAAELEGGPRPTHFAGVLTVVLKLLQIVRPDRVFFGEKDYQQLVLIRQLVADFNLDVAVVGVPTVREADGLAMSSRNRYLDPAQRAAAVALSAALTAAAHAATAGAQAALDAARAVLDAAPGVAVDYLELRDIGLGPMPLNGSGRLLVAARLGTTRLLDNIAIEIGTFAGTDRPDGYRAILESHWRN

SMILES	inhibition [%]
c1ccc(-c2noc(C3CCCCC3)n2)nc1	0
CCOC(=O)c1ccc(S(=O)(=O)Nc2cc(C(C)(C)C)no2)cc1	2
O=C(O)CSC1CC(=O)N(c2ccc(Cl)c(Cl)c2)C1=O (centres undefined)	0
CCCS(=O)(=O)N1CCC(C(=O)N2CCCC2)CC1	7
COc1ccccc1C(=O)N1CCN(CCc2ccccc2)CC1	6
CCOC(=O)C1C(=O)NC(SCC(=O)Nc2nccs2)=C(C#N)C1c1ccccc1OCC (centres undefined)	0
C=CCn1c(SCC(=O)NC2CCCCC2)nnc1-c1sc(N)nc1C	7
OCCN1CCN(CCCN2c3ccccc3Sc3ccc(Cl)cc32)CC1	0
Cc1sc2nc(SCC(=O)N3CCN(CCO)CC3)n(-c3ccccc3)c(=O)c2c1C	6
CCOC(=O)c1cc(-c2nnc(-c3ccc(Oc4ccccc4)cc3)o2)c(C)nc1C	0
CCCCn1c(CNC(=O)CCC)nc2ccccc21	4
COc1ccc(CCNS(=O)(=O)c2ccc3oc(C(=O)O)c(C)c3c2)cc1OC	0
Cc1ccc(Cn2c(C)nc3c(c2=O)c2nc4ccccc4nc2n3Cc2ccco2)cc1	0
Cc1ccc2cc(CN(CC3CCCO3)S(=O)(=O)c3ccc4c(c3)OCCO4)c(=O)[nH]c2c1C (centres undefined)	2
COc1ccc(S(=O)(=O)NCc2ccc(C(=O)O)cc2)cc1	0
CCCn1c(N2CCN(CC(=O)Nc3ccc4c(c3)OCCO4)CC2)nc2ccccc21	6
COc1ccc(NC(=O)CSc2nc(C)cc(C(F)(F)F)n2)cc1	0
CC(C)(C)n1ncc2c(=O)n(CC(=O)NCc3ccco3)cnc21	11
CCOC(=O)c1ccc(NC(=O)COc2ccc(-n3cnnn3)cc2)cc1	0
C#CCOC(=O)C1C2C=CC(C2)C1C(=O)O (centres undefined)	1

SMILES	inhibition [%]
CCCOc1cccc(NC(=O)c2c(-c3ccccc3)noc2C)c1	0
COC(=O)c1ccccc1NC(=O)N1CCCC1	0
CC(=O)c1cc(-c2ccccc2)n(CC(=O)N2CCN(C3CCCC3)CC2)c1C	11
Cc1sc2ncnc(SCC(=O)N3CCCC3)c2c1C	0
CCOc1ccccc1CN(Cc1ccco1)S(=O)(=O)c1ccc(-n2cnnn2)c(OC)c1	8
CC(=O)c1ccc(NC(=O)c2noc3c2CCCCC3)cc1	1
Cn1c(=O)c2c(nc(SCC(=O)NCc3ccco3)n2C)n(C)c1=O	0
O=c1c2c3c(sc2nc2sc(C4CC4)nn12)CCCC3	0
O=C(O)CCCC(=O)Nc1nc(-c2ccc(F)cc2)cs1	0
COc1ccc(Cn2nnnc2CN2CCOCC2)cc1	6
Cc1ccc(N2C(=O)c3ccccc3C2Nc2cccnc2)nc1 (centres undefined)	1
Oc1cccc(C=NCc2ccccc2)c1O	0
COc1ccc(CC(NC(C)=O)C(=O)NC2CCN(C(=O)Nc3ccc(C#N)cc3)CC2)cc1OC (centres undefined)	10
CN(CC(=O)Nc1ccncc1)S(=O)(=O)c1ccccc1	10
CC(C)Oc1ccc(-c2nn(-c3ccccc3)cc2/C=c2\sc3ncnn3c2=O)cc1	0
Cc1cccc(NC(=O)CC2NC3CCCCC3NC2=O)c1 (centres undefined)	0
CCOc1ccc(-n2c(=O)cc(N3CCN(c4ccccc4)CC3)[nH]c2=O)cc1	0
COC(=O)c1ccc(CSc2nc3ccccc3c(=O)n2Cc2ccco2)o1	6
CC(CN1c2ccccc2Sc2ccccc21)N(C)C (centres undefined)	0
